Structures are written as SMILES. The panel holds about 83,000 compounds, 20% with a hit somewhere; the sample as a whole holds those more often.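 Note: values are percent growth. 100 is the growth of untreated cells, values between 100 and 0 indicate rising inhibition; between -100 and 0 indicates cell death.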 Unmarked numbers belong to inactive results. Calls of active or inactive are those of the source. How the source made its calls: active means growth percent below 10; inactive means the rest.

The subject of the test is IGROV1 ovarian. The test can be described thus: NCI-60 one-dose screen, 48 h (100 = growth as untreated, 0 = no growth, -100 = all killed). To be noted: 10 µM unless noted.
As for `CC(=O)OC[C@]12CC[C@@H]([C@@H](C)c3nnc(-c4ccncc4)o3)[C@@H]1[C@H]1CC[C@@H]3[C@@]4(C)CC[C@H](OC(C)=O)C(C)(C)[C@@H]4CC[C@@]3(C)[C@]1(C)CC2`, the growth was 100%.

As to `CN(Cc1ccccc1)c1nc(Cl)c(C2CC(c3ccccc3)=NN2c2ccccc2)s1` (stereo not drawn), the growth was 97.2%.

As to `CSc1nc(C)c([N+](=O)[O-])c(N)n1`, the growth is 110%.

On to `CN1CCN(Cc2ccc(NC(=O)c3cncc(C#Cc4cnc(N)c5ccc(F)cc45)c3)cc2C(F)(F)F)CC1`, for which the growth was 0.192% (active).

In the case of `CN1CCN(C(=O)[C@@]2(C)CC[C@]3(C)CC[C@]4(C)C(=CC[C@@H]5[C@@]6(C)CCC(=O)NC(C)(C)[C@@H]6CC[C@]54C)[C@@H]3C2)CC1`, the growth is 63.8%.

Consider `COc1ccc(/C=C2\CN(C(=O)C(Cl)Cl)C/C(=C\c3ccc(OC)cc3)C2=O)cc1`, for which the growth is -50.7% (active).

For `O=C(NNc1cnccn1)c1nc2cc(F)ccc2n2cccc12`, the growth was 9.25% (active).

Take `COc1cc(/C=C2\CN(S(=O)(=O)c3ccccc3)C/C(=C\c3cc(CN4CCCCC4)c(O)c(OC)c3)C2=O)cc(CN2CCCCC2)c1O`: the growth was -51.8% (active).

As to `COc1ccc(/C=C/C(c2cc(OC)c(OC)c(OC)c2)n2ccnc2)cc1O` (stereo not drawn), the growth was 55.7%.

With `C/C=C(/C)n1cnc2c(Nc3ccccn3)nc(Cl)nc21`, the growth was 103%.

`Oc1ccc(/C=C/c2ccc(O)cc2)cc1`: the growth is 43.9%.

As for `C#CCOc1cccc(-c2ncnc3cc(NC(=O)C=C)ccc23)c1`, the growth is 33.5%.

Consider `CCOC(=O)c1nn(CC(O)c2ccccc2)c(NC(=O)Nc2cccc(F)c2)c1C` (stereo not drawn), for which the growth was 109%.

For `O=C(N/N=C\c1ccccc1S(=O)(=O)O)N/N=C/c1ccccc1S(=O)(=O)O`, the growth is 109%.

As for `CC[C@]12C=CCN3CC[C@@]4(c5ccc(OC)cc5N(C)[C@H]4[C@@](O)(C(=O)OC)[C@@H]1OC(=O)CCC[P+](c1ccccc1)(c1ccccc1)c1ccccc1)[C@@H]32`, the growth was -0.0574% (active).

As for `CCCn1nc(C(=O)N(C)Cc2ccccc2)c2c1CCC(N1CCc3ccccc31)C2` (stereo not drawn), the growth is 85.1%.

For `C=C1C(=O)O[C@H]2[C@H]1CC/C(COC(=O)/C=C\C(=O)NCc1ccc(Cn3c(=O)sn(CCCl)c3=O)cc1)=C\CC[C@@]1(C)O[C@@H]21`, the growth is 34.8%.

As to `COC(=O)c1ccc(NC(=O)Nc2ccc(C(=O)OC)cc2)cc1`, the growth was 106%.

With `O=C(O)c1cn(C2CC2)c2cc(N3CCN(C(=O)Nc4nc(-c5ccc(Br)cc5)cs4)CC3)c(F)cc2c1=O`, the growth was 28.8%.

With `NC(=O)c1c(NC(=O)c2cccc(C(F)(F)F)c2)sc2c1CCC(=O)C2`, the growth was -6.14% (active).

As for `CC1=C(C(=O)Nc2ccccc2)C(c2ccc3c(c2)OCO3)NC(=S)N1` (stereo not drawn), the growth was 103%.

Regarding `NS(=O)(=O)c1ccc(-c2cc(-c3nnc(SCC(=O)Nc4ccc(C(=O)/C=C/c5ccc(Cl)cc5)cc4)n3-c3ccccc3)c3ccccc3n2)cc1`, the growth was 99.2%.

As for `COC(=O)c1cc(Br)ccc1O`, the growth was 110%.

On to `C=C1C(=O)O[C@H]2[C@H]1CC/C(COC(=O)/C=C/C(=O)OC/C1=C/CC[C@@]3(C)O[C@H]3[C@H]3OC(=O)C(=C)[C@@H]3CC1)=C\CC[C@@]1(C)O[C@@H]21`, for which the growth is 87.6%.

In the case of `CNC1=CC(=O)c2c(C(=O)OC)c(C)[n+]([O-])c(C)c2C1=O`, the growth is 70.2%.

For the compound `O=C(Nc1ncccc1OCc1ccccc1)NC1CCCCCC1`, the growth is 89.1%.

On to `O=C1/C(=C\c2cccc3nccnc23)SC(=S)N1CCc1ccc(O)cc1`, for which the growth is 95.4%.

As for `O=C1/C=C/[C@@H](O)[C@@H]2C[C@@H](O)C[C@H]2/C=C/CCC[C@@H](O)CCO1`, the growth was 108%.

Consider `Cc1ccc(CNc2c3ccccc3nc3ccccc23)cc1`, for which the growth was 19.4%.

As to `Cc1ccnc(Nc2ccc([N+](=O)[O-])c(NCCN3CCOCC3)n2)c1`, the growth is 28.4%.

As to `CSc1nn2c(-c3ccc4ccccc4c3)ccnc2c1C#N`, the growth is 20.5%.

As to `COc1cc2nc3sc(C(=O)Nc4ccc(C(=O)OC(C)C)cc4)c(C(=O)Nc4ccc(Cl)cc4C)n3c(=O)c2cc1OC`, the growth is 17%.

For `COC(=O)/C=C1/SC(=Nc2ccc([N+](=O)[O-])cc2)N(CCc2c[nH]c3ccc(O)cc23)C1=O`, the growth is 42.6%.

The values are drawn from PubChem BioAssay (NCI).
